Measured values taken from ChEMBL document CHEMBL4513216, “Probing the Open Global Health Chemical Diversity Library for Multistage-Active Starting Points for Next-Generation Antimalarials” (ACS Infect Dis, 2020).
The whole screen tested about 69,000 compounds, of which about 8,600 (12%) showed an effect of 50% or more. The sample holds strong results, similar compounds and a random draw of the others, so the mix is not that of the screen.

What follows are compounds tested on Plasmodium berghei (assay: Screen against P. berghei liver stage (PbLuc), transformed with Luciferase, at 10uM). Conditions: tested at 10 uM.
Format: functional, HepG2

Row | Structure (SMILES) | INHIBITION [%]
1 | CCN(Cc1nc(C)no1)C(=O)C1CC(=O)N(Cc2ccccn2)C1 (stereo not drawn) | -14.1
2 | CC1CN(C)CCN1CC(=O)NCCOc1cccc(F)c1 (stereo not drawn) | 22.007
3 | Cc1cccc(C)c1OCC(=O)N1CCOCC1c1ncon1 (stereo not drawn) | -53.2
4 | COCCC(=O)N1CCC2(COCc3cnc(-c4ccccc4)nc32)C1 (stereo not drawn) | 16.5
5 | COCCn1ccc2cc(C(=O)NC3CCOC(C)(C)C3)ccc21 (stereo not drawn) | -16.5
6 | Cc1cnc(CNC(=O)C2CCOc3ccccc3C2)cn1 (stereo not drawn) | -3.83
7 | Cc1nn(C)c(N(C)C)c1CNCc1ccc(C(=O)N(C)C)cc1 | -19.9
8 | CCN(CC)CCNc1c(-c2ccccc2)c(=O)c1=O | 4.07
9 | CCOC(=O)NCCC(=O)NCc1ccc(Oc2cccc(F)c2)nc1 | 35.5
10 | O=C1[C@@H]2CCN(Cc3ccoc3)C[C@@H]2OCCN1c1cccnc1 | 54.4
11 | Cn1cc(CN2CCc3onc(C(=O)N4CCCC4)c3C2)cn1 | 33.5
12 | CCOC(=O)[C@]12CCCN(Cc3ccco3)C[C@H]1CN(CCN(C)C)C2 | -0.182
13 | O=S(=O)(c1ccc(-c2cnco2)cc1)N1CCCC2(CCNCC2)CC1 | 52.7
14 | CN(Cc1cccs1)C(=O)CN1CCOC(Cn2cncn2)C1 (stereo not drawn) | 62.6
15 | CCCc1cc(CN(C)C2CC(C)(C)NC(C)(C)C2)n[nH]1 | 11.6
16 | Cc1ccccc1-n1cc(-c2ccnc(NC(CO)C(C)C)n2)cn1 (stereo not drawn) | 95.7
17 | O=C(NCC1(O)CCC1)NC(c1cc(F)ccc1F)C1CC1 (stereo not drawn) | 31.2
18 | COc1cc(F)c(-n2cnc(CCNC(C)=O)c2)cc1F | 4.1
19 | NCc1n[nH]c(-c2ccc(Br)cc2)n1 | -34.4
20 | COc1cccc(CC(=O)N2CC[C@@H]3NC(=O)CC[C@@H]32)c1 | -0.554
21 | CN(Cc1ccco1)Cc1ccccc1CNC(=O)c1c[nH]nn1 | -1.28
22 | COc1cc(OC)cc(C(=O)NCCCNc2ncccn2)c1 | -14.1

Row | Structure (SMILES) | INHIBITION [%]
23 | Cc1cc2c(=O)n(CCSc3cnn[nH]3)cnc2s1 | 36.7
24 | Cc1csc(C2(NCCC(=O)N3CCOCC3)CCCC2)n1 | 20.9
25 | Cc1ccc(CCNC(=O)N2CCC(Cc3cnn(C)c3)C2)cn1 (stereo not drawn) | -3.58
26 | CO[C@H]1CC[C@H]2[C@H]1OCCN2C(=O)c1ccc(C)nc1 | -6.39
27 | CCN1CCn2c(C)cnc2C12CCN(C(=O)C(C)C)CC2 | -40.5
28 | Cc1nn(Cn2ccc(C(=O)N3CCCCCC3)n2)c(C)c1Cl | 26.9
29 | COCc1noc(Cc2c(C)nn(C)c2C)n1 | 28.5
30 | Cc1[nH]c2ccc(CNc3cc(C(=O)NC(C)C)ccn3)cc2c1C | 55.4
31 | O=C(c1cscn1)N1CCC2(CC1)CN(c1ccccn1)CCO2 | 34.6
32 | CNc1ncccc1CN1CCCCC1c1cc(C)n2ccnc2n1 (stereo not drawn) | 13
33 | O=C(c1ccsc1)N1CCc2onc(COc3ccccn3)c2C1 | 45.8
34 | Cc1nc(CN(C)C(=O)Nc2cccc(C)c2C)no1 | 28.1
35 | COCCCNc1ncnc2c1CCN(C(=O)CC1C=CCC1)CC2 (stereo not drawn) | 48.2
36 | COc1c(C2CCCN2CC(=O)N(C)c2nccs2)c(C)nn1C (stereo not drawn) | 8.7
37 | Cn1ccc(C(=O)NCc2ccccc2CN2CCCC2)cc1=O | 13.6
38 | CCCc1nc(C)c(C(=O)NCCN2CCCCC2)s1 | -21.9
39 | CNC(=O)c1ccccc1-c1ccc(S(C)(=O)=O)cc1 | -19.1
40 | FC(F)(F)Cn1cc(NCc2cscn2)cn1 | 62
41 | CN1CCN(Cc2ccccc2CNC(=O)c2cc(Cl)ccc2F)CC1 | 63.3
42 | CN(Cc1cccs1)C(=O)CN1CCCC1Cn1cncn1 (stereo not drawn) | 23.5
43 | CCC1(CC)Cc2ccccc2-c2nc(NCCCO)[nH]c(=O)c21 | 62.3
44 | Cc1nc(CCCNC(=O)C2CC(=O)N(C3CC3)C2)sc1C (stereo not drawn) | 56.8

Row | Structure (SMILES) | INHIBITION [%]
45 | NC(=O)CC1CCCN(C(=O)NCC2(c3cccs3)CCCC2)C1 (stereo not drawn) | -9.51
46 | CC(c1ccc(Cl)cc1)N1CCN(CCS(C)(=O)=O)CC1 (stereo not drawn) | 48.5
47 | CN(C)C1CCN(C(=O)Cc2csc(-c3ncccn3)n2)CC1 | -31.3
48 | CNC(=O)C1(CCCc2ccccn2)CN(Cc2scnc2C)C1 | 30.4
49 | CC(NC(=O)CNS(C)(=O)=O)c1ccccc1Oc1ccccc1 (stereo not drawn) | 37.1
50 | COCC1CCN(C(=O)c2cn(Cc3ccccc3C(F)(F)F)nn2)C1 (stereo not drawn) | -49.3
51 | Cc1cc(CN2C[C@@H](N3CCN(C)CC3)[C@H]3OCCC[C@H]32)oc1C | -30
52 | CN(Cc1cn2c(n1)CN(C(=O)CC1CC1)CC2)Cc1ccco1 | 30.1
53 | Cn1ccc(C(=O)NC2CCC23CCN(CC2CCOCC2)CC3)c1 (stereo not drawn) | 12
54 | CC(C)c1cc(C(F)(F)F)n2nc(C3CCN(S(C)(=O)=O)C3)cc2n1 (stereo not drawn) | 43.05
55 | Cc1nc(CNC(C)c2cccc(N3CCCC3=O)c2)cs1 (stereo not drawn) | 22.7
56 | CN(Cc1cccc(OC(F)(F)F)c1)C(=O)c1cnsn1 | 68.6
57 | CS(=O)(=O)Cc1nc(CNc2c(F)cc(F)cc2F)cs1 | 40.4
58 | Cc1cnc2n(c1=O)CC(C(=O)Nc1ccccc1Cl)CS2 (stereo not drawn) | -17
59 | Cc1nc(C)c(C(=O)N2CCCc3c(F)cccc32)o1 | 35.2
60 | Cc1cc(C)n(C2CN(CC(=O)N(C)Cc3ccco3)C2)n1 | 39.7
61 | CCNC(=O)NC(=O)C(C)N(C)CCOc1ccccc1C (stereo not drawn) | 73.3
62 | CC(C)c1nccc(CN2CCCC(O)(CN(C)C)CC2)n1 (stereo not drawn) | -3.55
63 | Cc1ccc(C(=O)N2C[C@@H]3CN(c4ncccn4)C[C@@H]3C2)cc1 | -13.7
64 | c1ccc2c(c1)CCN(c1nc(N3CCOCC3)c3nn[nH]c3n1)C2 | 54
65 | Cc1ccc(CN2CC3(CCN(C(=O)c4cscn4)C3)C2)o1 | 54.7
66 | Cc1ccc2c(c1)c(C)cc(=O)n2CCC#N | 11.2

Row | Structure (SMILES) | INHIBITION [%]
67 | O=C1OC2(CCNCC2)CN1CC(=O)N1CCCC1c1ccco1 (stereo not drawn) | 16.8
68 | O=C(NCc1ccccc1CN1CCOCC1)c1ccc(Br)cc1F | 62.3
69 | Cc1ccc(CCCC(=O)N2CCC(=O)Nc3cccnc32)s1 | 47.1
70 | Cn1cnnc1C1CCCN(C(=O)c2cc(-c3ccccc3)on2)C1 (stereo not drawn) | 60
71 | Fc1cccc(-c2c[nH]c(C3CCCN3)n2)c1 (stereo not drawn) | -4.62
72 | COCC1Cn2nnc(-c3cnn(C)c3)c2CN1Cc1ccc(C)s1 (stereo not drawn) | 11.8
73 | Cc1nc(-c2ccncc2)ncc1C(C)NC(=O)C1=NN(C)C(=O)CC1 (stereo not drawn) | -9.29
74 | Cn1cnc2c1CCN(Cc1csc(-c3ccc(F)cc3)n1)C2 | -2.522
75 | Cc1noc2nc(C3CCN(Cc4ccccn4)CC3)cc(C(F)F)c12 | 47.1
76 | Cc1ccc(C(CNCC2CC2)N2CCOCC2)s1 (stereo not drawn) | -23.2
77 | CN(Cc1ccco1)C[C@H]1OC[C@@H]2CCN(Cc3cccnc3)C[C@@H]21 | 41.4
78 | Fc1ccc(Nc2ccc(C3CCN(Cc4ncc[nH]4)CC3)nc2)nc1 | 56.9
79 | Cc1nc(CN2C(=O)C[C@@H]3[C@@H]2CCN3Cc2cnn(C)c2)cs1 | -8.51
80 | COc1ccc(-c2n[nH]c(C)c2CC(=O)NCC2CCOCC2)cc1 | 51.9
81 | Cc1ncccc1NC(=O)[C@@H]1CC[C@@H]2[C@@H](CCN2Cc2cnn(C)c2)O1 | 0.734
82 | Cc1csc(CN2CC[C@@](O)(C3CCOCC3)[C@H](C)C2)n1 | 9.55
83 | O=S(=O)(NCC1COc2ccccc2C1)N1CCCCC1 (stereo not drawn) | -7.71
84 | CN1CC2(CCN(C(=O)c3ccc4nonc4c3)CC2)CC1=O | -6.01
85 | COCc1ncn2c1CN(C(=O)c1ccc[nH]1)CC2 | -20.1
86 | O=C(CCC1CCCC1)NCCn1nc(C2CCNC2)c2cccnc21 (stereo not drawn) | 38.7
87 | CCc1ccc(C2CC(=O)Nc3c2c(=O)n(C)c2ncnn32)cc1 (stereo not drawn) | 0.207
88 | c1cnc(-c2nc(CNC3CCc4ncnn4C3)cs2)nc1 (stereo not drawn) | -25.75

Row | Structure (SMILES) | INHIBITION [%]
89 | COc1c(C(=O)NC(C)Cc2ccccc2Cl)c(C)nn1C (stereo not drawn) | 17.5
90 | CCc1nccn1C1CCCN(C(=O)C2=NN(C)C(=O)CC2)C1 (stereo not drawn) | 53
91 | CCc1cc(N[C@H](C(N)=O)C(C)C)n2nc(C)c(C)c2n1 | 16.3
92 | CN(Cc1ccsc1)C(=O)c1cccc(S(=O)(=O)NCC2CCCO2)c1 (stereo not drawn) | 23.4
93 | CN(C)C(=O)c1cccc(NC(=O)c2cnn(C)c2)c1 | 52.4
94 | CNc1cc(C2CN(C(=O)c3cnn(C)c3)CCO2)nc(C)n1 (stereo not drawn) | 25.8
95 | CCN1CCOC(CNCc2c(Cl)nc3ccccn23)C1 (stereo not drawn) | -13.6
96 | CCN1CCN(C(=O)C(C)n2cc(Br)cn2)CC1 (stereo not drawn) | 21.7
97 | Cc1nc(N)nc(C)c1CC(=O)NCc1ccc2nonc2c1 | 61.2
98 | COc1c(CNCC(=O)N2CCN(C)CC2)c(C(C)C)nn1C | 42.1
99 | COc1ccccc1CC(=O)N1C[C@@H]2CC[C@H]1CN(Cc1cscn1)C2 | 29.6
100 | CN(Cc1csc(-c2cccs2)n1)Cc1ncccc1C(=O)O | 5.91
101 | CN1CCNC(Cc2ccc(-c3ccncc3)cc2)C1=O (stereo not drawn) | 22
102 | CC(C)NC(=O)C[C@@H]1CCNC[C@@H]1Cc1cc(-c2ccccc2)on1 | 59.8
103 | Cc1nc(CN2CCC(C(=O)O)(n3ccc(C(C)C)n3)CC2)co1 | -35.2
104 | Cn1cnnc1C1CCCN(C(=O)c2cc3ccccc3[nH]2)C1 (stereo not drawn) | -8.11
105 | O=C(Cc1csc(-c2ccoc2)n1)NCCCN1CCCCC1 | -55.1
106 | OCCCNc1cccc(COC2CCCCC2)c1 | 17.5
107 | Cc1c(C(=O)NCc2ccnc(OCC(F)(F)F)c2)cnn1C | -6.11
108 | CN(C)C(=O)COc1ccccc1CNC1CCc2ncnn2C1 (stereo not drawn) | 33.6
